Common to all, as to assay: DAPPL (digital affinity profiling via proximity ligation, sequencing); 10 mM Tris-HCl pH 7.5, 50 mM NaCl, 1 mM DTT, 4% glycerol, room temperature, 30 min; GST-TFs on glutathione beads, 16-mer random dsDNA library, 0.1% formaldehyde crosslink after washing; high values mean tight binding
One assay deals with T1, FEV (Homo sapiens, UniProt Q99581 1-238).
T1 sequence: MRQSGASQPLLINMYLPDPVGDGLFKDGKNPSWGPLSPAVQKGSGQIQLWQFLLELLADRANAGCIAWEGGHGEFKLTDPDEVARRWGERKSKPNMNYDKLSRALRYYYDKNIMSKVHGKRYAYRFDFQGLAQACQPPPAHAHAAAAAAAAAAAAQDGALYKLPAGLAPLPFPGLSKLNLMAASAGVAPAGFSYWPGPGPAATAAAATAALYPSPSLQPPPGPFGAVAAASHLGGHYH
The following applies: protein: recombinant; tags: N-terminal GST; dsDNA, one strand shown. The method, boiled down:
(§1)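 Pools were built from human transcription factors expressed in yeast as GST fusions, captured on glutathione beads and DNA-barcoded, along with a tag-only sample. Incubation with 200 nmole of a 16-mer random double-stranded DNA library lasted 30 min at room temperature in Tris/NaCl/DTT/glycerol buffer, and was followed by washing, 0.1% formaldehyde crosslinking, proximity ligation, PCR amplification and Illumina NextSeq500 sequencing. Binding signal is the quotient of each hexamer's read frequency for a factor and its frequency for the tag-only sample.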

For the next assay, the target named is ETV5 (Homo sapiens, UniProt P41161 1-510). Particulars: protein: recombinant; tags: N-terminal GST; dsDNA, one strand shown. The method, boiled down: as §1
Another assay concerns the target HSF1 (Homo sapiens, UniProt Q00613 1-529). The following applies: protein: recombinant; tags: N-terminal GST; chain copies: 3; dsDNA, one strand shown. The method in brief: as §1
The target in another assay is T2, SPIC (Homo sapiens, UniProt Q8N5J4 1-248).
T2 sequence: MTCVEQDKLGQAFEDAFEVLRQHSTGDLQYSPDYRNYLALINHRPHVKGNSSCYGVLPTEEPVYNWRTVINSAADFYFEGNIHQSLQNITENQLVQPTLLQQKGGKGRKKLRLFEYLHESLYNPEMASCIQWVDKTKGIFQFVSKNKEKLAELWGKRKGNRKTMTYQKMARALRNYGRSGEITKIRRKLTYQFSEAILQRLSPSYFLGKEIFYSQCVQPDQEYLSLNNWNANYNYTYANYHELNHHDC
The following applies: protein: recombinant; tags: N-terminal GST; dsDNA, one strand shown. The method, boiled down: as §1

The target of a further assay is ELF4 (Homo sapiens, UniProt Q99607 1-663). The following applies: protein: recombinant; tags: N-terminal GST; dsDNA, one strand shown. The method, boiled down:
as §1

A further assay deals with T3, ELK4 (Homo sapiens, UniProt P28324-2 1-405).
T3 sequence: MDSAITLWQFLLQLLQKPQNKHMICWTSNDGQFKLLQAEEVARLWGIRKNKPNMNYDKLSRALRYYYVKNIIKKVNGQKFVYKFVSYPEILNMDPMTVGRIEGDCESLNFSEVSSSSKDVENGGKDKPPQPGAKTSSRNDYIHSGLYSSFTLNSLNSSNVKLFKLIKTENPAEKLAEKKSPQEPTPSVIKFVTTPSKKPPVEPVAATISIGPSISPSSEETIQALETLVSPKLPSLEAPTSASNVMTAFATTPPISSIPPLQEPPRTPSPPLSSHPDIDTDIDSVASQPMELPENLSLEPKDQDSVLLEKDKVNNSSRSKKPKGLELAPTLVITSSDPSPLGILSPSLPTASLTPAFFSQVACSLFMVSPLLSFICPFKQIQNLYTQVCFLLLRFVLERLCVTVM
Particulars: protein: recombinant; tags: N-terminal GST; dsDNA, one strand shown. The method, boiled down:
as §1

The target in the next assay is T4, ETV2 (Homo sapiens, UniProt O00321 1-342).
T4 sequence: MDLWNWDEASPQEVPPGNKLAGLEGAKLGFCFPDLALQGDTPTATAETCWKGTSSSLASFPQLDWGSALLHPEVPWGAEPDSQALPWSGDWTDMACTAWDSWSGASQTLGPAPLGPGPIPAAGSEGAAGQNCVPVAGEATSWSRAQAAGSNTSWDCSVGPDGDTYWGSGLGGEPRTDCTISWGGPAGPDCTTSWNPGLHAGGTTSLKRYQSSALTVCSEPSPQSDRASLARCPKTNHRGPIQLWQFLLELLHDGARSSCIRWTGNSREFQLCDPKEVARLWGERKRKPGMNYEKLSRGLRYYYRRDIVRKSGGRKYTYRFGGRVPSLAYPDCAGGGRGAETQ
Particulars: protein: recombinant; tags: N-terminal GST; dsDNA, one strand shown. The method in brief: as §1

The next assay deals with T5, ELF3 (Homo sapiens, UniProt P78545 1-371).
T5 sequence: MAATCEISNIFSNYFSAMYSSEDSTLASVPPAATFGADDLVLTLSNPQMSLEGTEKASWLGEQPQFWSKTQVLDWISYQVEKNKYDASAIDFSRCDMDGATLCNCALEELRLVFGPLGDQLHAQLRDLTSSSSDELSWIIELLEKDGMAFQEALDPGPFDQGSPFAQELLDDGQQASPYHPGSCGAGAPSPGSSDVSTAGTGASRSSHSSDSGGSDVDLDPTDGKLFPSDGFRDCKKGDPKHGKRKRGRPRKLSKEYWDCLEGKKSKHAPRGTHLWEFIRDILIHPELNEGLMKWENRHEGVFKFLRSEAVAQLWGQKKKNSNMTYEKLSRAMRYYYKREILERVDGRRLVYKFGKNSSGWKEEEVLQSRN
The following applies: protein: recombinant; tags: N-terminal GST; dsDNA, one strand shown. The method, boiled down:
as §1

Another assay addresses CRX (Homo sapiens, UniProt O43186 1-299). Particulars: protein: recombinant; tags: N-terminal GST; dsDNA, one strand shown. The method in brief: as §1
Another assay concerns the target ETV1 (Homo sapiens, UniProt P50549 1-477). Particulars: protein: recombinant; tags: N-terminal GST; dsDNA, one strand shown. The method in brief: as §1
The target of another assay is T6, ERF (Homo sapiens, UniProt P50548 1-548).
T6 sequence: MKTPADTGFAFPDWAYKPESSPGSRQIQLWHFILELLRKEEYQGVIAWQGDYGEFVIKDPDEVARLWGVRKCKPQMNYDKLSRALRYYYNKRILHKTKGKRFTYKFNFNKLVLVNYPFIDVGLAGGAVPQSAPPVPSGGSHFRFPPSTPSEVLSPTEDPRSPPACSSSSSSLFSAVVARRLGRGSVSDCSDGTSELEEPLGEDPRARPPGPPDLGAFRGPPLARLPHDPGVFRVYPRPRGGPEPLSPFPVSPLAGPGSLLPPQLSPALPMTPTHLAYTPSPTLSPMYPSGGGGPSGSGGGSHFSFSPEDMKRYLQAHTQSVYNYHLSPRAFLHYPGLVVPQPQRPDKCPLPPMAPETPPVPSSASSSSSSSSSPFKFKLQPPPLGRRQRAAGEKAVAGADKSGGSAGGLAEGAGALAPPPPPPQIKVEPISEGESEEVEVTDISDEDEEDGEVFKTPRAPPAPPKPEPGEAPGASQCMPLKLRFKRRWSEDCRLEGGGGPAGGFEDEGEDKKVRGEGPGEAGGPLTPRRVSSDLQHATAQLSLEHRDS
Particulars: protein: recombinant; tags: N-terminal GST; dsDNA, one strand shown. The method in brief: as §1

For another assay, the target named is T7, ETV3L (Homo sapiens, UniProt Q6ZN32 1-361).
T7 sequence: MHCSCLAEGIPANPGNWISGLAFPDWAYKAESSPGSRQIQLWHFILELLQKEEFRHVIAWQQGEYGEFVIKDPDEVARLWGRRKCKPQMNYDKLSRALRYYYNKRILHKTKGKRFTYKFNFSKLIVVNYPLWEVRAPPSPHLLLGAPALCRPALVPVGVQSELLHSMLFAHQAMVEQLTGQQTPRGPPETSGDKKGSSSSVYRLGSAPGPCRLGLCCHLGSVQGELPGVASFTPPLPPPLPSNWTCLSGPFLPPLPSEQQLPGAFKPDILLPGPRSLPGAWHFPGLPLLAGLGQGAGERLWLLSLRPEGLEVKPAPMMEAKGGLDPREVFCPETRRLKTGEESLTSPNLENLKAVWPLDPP
The following applies: protein: recombinant; tags: N-terminal GST; dsDNA, one strand shown. The method in brief:
as §1

The target in the next assay is T8, ETS2 (Homo sapiens, UniProt P15036 1-469).
T8 sequence: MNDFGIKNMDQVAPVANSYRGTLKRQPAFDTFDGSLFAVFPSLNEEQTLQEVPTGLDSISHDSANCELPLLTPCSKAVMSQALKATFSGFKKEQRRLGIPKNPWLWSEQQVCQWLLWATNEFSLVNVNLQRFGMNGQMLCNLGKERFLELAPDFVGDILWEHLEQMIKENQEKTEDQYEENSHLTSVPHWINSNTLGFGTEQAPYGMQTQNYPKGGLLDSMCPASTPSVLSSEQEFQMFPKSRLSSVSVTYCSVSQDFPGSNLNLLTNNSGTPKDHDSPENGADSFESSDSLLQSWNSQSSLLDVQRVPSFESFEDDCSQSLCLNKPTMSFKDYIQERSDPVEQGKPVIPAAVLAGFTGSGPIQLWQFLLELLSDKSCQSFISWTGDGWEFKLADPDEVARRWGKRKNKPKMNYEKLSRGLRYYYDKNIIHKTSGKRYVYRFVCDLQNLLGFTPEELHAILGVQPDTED
The following applies: protein: recombinant; tags: N-terminal GST; dsDNA, one strand shown. The method in brief:
as §1

The next assay has as its target T9, SPDEF (Homo sapiens, UniProt O95238 1-335).
T9 sequence: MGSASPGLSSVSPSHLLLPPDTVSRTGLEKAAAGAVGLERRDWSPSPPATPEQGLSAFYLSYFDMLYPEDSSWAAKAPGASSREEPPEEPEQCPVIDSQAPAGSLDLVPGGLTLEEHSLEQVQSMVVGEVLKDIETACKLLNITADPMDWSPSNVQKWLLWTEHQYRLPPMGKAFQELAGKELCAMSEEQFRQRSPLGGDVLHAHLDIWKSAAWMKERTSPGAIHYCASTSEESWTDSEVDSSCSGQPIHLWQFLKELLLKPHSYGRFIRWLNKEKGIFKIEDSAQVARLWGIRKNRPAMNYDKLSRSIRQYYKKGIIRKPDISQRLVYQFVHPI
Particulars: protein: recombinant; tags: N-terminal GST; dsDNA, one strand shown. The method in brief: as §1

A further assay deals with T10, ETV7 (Homo sapiens, UniProt Q9Y603 1-341).
T10 sequence: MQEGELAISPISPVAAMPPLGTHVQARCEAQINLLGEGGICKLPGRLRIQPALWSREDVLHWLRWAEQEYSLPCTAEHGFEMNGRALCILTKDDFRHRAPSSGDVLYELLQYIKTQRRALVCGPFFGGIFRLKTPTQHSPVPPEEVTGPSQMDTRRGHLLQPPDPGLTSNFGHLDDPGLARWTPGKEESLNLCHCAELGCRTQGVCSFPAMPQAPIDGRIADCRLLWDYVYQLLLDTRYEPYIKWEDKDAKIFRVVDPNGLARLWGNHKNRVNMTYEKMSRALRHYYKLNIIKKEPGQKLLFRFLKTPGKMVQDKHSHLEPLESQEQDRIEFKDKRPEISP
Particulars: protein: recombinant; tags: N-terminal GST; dsDNA, one strand shown. The method in brief: as §1

The target in the next assay is T11, ELF5 (Homo sapiens, UniProt Q9UKW6-2 1-255).
T11 sequence: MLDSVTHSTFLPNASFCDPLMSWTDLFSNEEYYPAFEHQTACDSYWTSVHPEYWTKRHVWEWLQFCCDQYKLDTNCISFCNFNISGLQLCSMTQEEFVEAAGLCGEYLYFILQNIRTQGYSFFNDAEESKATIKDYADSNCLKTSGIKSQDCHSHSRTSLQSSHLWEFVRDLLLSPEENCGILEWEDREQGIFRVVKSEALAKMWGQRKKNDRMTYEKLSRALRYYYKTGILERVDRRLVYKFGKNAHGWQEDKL
The following applies: protein: recombinant; tags: N-terminal GST; dsDNA, one strand shown. The method, boiled down: as §1

The target in the next assay is T12, ETV3 (Homo sapiens, UniProt P41162-2 1-143).
T12 sequence: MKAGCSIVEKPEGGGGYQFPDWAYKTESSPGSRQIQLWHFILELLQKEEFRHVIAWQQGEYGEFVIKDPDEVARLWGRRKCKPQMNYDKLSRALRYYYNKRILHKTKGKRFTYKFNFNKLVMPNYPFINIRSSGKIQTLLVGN
Particulars: protein: recombinant; tags: N-terminal GST; dsDNA, one strand shown. The method, boiled down: as §1

The target of the next assay is ETV6 (Homo sapiens, UniProt P41212 1-452). The following applies: protein: recombinant; tags: N-terminal GST; dsDNA, one strand shown. The method, boiled down: as §1
ETV6, sequence (P41212 whole entry): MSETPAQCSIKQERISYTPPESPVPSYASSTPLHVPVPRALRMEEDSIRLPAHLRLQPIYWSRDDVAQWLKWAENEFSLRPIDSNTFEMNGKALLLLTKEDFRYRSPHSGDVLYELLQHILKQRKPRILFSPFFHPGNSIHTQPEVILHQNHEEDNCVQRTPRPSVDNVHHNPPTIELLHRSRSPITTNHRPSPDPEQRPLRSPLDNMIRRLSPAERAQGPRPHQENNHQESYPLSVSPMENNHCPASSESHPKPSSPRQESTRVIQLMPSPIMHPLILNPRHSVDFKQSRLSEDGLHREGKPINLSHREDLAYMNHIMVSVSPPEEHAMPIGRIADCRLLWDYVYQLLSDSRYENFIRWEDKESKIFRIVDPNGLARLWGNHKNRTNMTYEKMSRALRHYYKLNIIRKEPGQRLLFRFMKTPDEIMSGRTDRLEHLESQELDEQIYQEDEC

ETV5, sequence (P41161 whole entry): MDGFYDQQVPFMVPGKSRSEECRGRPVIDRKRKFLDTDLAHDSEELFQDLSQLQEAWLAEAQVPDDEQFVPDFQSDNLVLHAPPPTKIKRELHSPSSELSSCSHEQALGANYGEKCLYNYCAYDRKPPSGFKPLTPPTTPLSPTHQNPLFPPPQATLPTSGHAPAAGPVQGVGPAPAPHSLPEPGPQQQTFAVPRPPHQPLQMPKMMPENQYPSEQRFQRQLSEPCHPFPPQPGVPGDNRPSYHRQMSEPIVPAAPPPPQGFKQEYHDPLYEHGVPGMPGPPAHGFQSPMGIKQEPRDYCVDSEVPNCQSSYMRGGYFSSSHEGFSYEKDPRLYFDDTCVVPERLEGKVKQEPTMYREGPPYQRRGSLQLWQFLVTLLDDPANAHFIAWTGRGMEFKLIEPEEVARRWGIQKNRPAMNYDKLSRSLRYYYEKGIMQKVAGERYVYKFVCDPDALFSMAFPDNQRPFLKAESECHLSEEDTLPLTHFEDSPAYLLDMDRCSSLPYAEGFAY
HSF1, sequence (Q00613 whole entry): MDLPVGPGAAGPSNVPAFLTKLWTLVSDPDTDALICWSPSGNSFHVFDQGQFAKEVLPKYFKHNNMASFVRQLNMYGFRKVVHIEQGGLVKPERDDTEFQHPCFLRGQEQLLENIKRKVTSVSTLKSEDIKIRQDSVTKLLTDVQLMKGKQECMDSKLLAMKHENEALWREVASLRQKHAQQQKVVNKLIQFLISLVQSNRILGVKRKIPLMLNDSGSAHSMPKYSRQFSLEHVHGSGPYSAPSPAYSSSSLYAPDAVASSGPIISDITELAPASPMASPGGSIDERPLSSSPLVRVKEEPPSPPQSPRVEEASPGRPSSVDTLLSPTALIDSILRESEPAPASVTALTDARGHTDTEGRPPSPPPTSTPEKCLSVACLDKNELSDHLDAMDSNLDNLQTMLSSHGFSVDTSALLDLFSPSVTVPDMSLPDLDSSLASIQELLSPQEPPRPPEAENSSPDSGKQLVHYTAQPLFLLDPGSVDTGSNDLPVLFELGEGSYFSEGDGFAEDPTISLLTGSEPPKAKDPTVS
ELF4, sequence (Q99607 whole entry): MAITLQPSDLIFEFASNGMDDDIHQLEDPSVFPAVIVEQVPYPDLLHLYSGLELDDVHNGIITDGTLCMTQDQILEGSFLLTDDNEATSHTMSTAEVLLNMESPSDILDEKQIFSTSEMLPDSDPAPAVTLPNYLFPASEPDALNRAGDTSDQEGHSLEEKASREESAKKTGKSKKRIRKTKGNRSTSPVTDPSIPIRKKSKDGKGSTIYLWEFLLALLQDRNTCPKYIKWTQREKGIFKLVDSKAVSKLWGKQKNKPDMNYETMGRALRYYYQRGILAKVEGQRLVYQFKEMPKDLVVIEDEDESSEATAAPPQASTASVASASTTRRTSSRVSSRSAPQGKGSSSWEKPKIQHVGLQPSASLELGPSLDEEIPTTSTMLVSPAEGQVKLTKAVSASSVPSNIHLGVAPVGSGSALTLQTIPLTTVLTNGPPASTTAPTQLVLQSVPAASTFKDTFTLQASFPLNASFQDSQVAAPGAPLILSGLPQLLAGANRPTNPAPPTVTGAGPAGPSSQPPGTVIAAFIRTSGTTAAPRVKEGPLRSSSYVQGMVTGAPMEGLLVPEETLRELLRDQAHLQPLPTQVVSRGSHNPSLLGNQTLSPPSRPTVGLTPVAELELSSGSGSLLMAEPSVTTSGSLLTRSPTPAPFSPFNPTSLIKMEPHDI
ETV1, sequence (P50549 whole entry): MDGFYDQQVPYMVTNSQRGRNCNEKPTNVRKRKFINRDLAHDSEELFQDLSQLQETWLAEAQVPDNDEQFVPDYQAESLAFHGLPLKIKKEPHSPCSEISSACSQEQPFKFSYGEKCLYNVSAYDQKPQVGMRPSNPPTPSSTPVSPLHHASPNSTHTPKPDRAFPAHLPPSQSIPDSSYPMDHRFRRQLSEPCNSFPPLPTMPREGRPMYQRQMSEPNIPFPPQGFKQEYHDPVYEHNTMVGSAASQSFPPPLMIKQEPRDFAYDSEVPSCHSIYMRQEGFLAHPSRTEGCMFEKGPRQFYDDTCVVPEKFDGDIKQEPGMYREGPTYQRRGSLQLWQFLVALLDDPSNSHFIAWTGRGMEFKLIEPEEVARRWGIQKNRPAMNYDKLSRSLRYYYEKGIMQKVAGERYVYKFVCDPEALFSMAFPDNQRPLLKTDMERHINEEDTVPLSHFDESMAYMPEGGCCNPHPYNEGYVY
CRX, sequence (O43186 whole entry): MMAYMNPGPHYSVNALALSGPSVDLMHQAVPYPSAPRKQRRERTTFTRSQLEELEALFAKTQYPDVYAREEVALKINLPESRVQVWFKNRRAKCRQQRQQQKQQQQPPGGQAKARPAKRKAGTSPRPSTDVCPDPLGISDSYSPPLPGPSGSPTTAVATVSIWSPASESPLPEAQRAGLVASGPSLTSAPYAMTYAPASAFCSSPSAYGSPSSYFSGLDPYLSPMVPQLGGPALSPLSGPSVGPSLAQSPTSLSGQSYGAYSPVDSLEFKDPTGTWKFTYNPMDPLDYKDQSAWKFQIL

On to TGTGCT, for which the binding signal with FEV is 1.25 fold enrichment (6-mer frequency, TF over GST control); with ETV5, 1.18 fold enrichment (6-mer frequency, TF over GST control); with HSF1, 1.15 fold enrichment (6-mer frequency, TF over GST control); with SPIC, 1.35 fold enrichment (6-mer frequency, TF over GST control); with ELF4, 1.17 fold enrichment (6-mer frequency, TF over GST control); with ELK4, 1.17 fold enrichment (6-mer frequency, TF over GST control). Moreover, the binding signal in the assay with ETV2 is 1.21 fold enrichment (6-mer frequency, TF over GST control); in the assay with ELF3, 1.27 fold enrichment (6-mer frequency, TF over GST control); in the assay with CRX, 1.1 fold enrichment (6-mer frequency, TF over GST control); with ETV1, 1.18 fold enrichment (6-mer frequency, TF over GST control); in the assay with ERF it was 1.19 fold enrichment (6-mer frequency, TF over GST control); in the assay with ETV3L it was 1.12 fold enrichment (6-mer frequency, TF over GST control). For the same sequence, the binding signal with ETS2 was 1.12 fold enrichment (6-mer frequency, TF over GST control); in the assay with SPDEF it was 1.31 fold enrichment (6-mer frequency, TF over GST control); with ETV7, 1.18 fold enrichment (6-mer frequency, TF over GST control); with ELF5, 1.15 fold enrichment (6-mer frequency, TF over GST control); with ETV3, 1.18 fold enrichment (6-mer frequency, TF over GST control); with ETV6, 1.22 fold enrichment (6-mer frequency, TF over GST control).

The values are drawn from PMC7862700, “An all-to-all approach to the identification of sequence-specific readers for epigenetic DNA modifications on cytosine”.
